# Source: the supplement of paper PMC8728848
# About 410 targets per protein were measured; listed, in parts, are those with the strongest signals and a random draw of the rest.
# Key:
# Assay in all cases: glycan array binding signal (z-score within array); higher = stronger binding
# Conditions in all cases: glycan notation: IUPAC condensed, linker removed
# [1] = molecular target: Fuc(a1-2)Gal(b1-3)GlcNAc(b1-2)Man(a1-3)[Fuc(a1-2)Gal(b1-3)GlcNAc(b1-2)Man(a1-6)]Man(b1-4)GlcNAc(b1-4)GlcNAc
# Outline: (§1)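 From the Consortium for Functional Glycomics database, 3228 arrays were curated, keeping only those whose protein sequence was available. Binding is given as a within-array Z-score averaged across arrays sharing a protein sequence and across linkers. Negative Z-scores can be read as non-binding.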
# Fuc(a1-2)Gal(b1-4)GlcNAc = molecular target: Fuc(a1-2)Gal(b1-4)GlcNAc
# Outline: as §1
# [2] = molecular target: Fuc(a1-2)Gal(b1-4)GlcNAc(b1-2)[Fuc(a1-2)Gal(b1-4)GlcNAc(b1-4)]Man(a1-3)[Fuc(a1-2)Gal(b1-4)GlcNAc(b1-2)Man(a1-6)]Man(b1-4)GlcNAc(b1-4)GlcNAc
# Outline: as §1
# [3] = molecular target: Fuc(a1-2)Gal(b1-4)GlcNAc(b1-3)Gal(b1-4)GlcNAc
# Outline: as §1
# [4] = molecular target: Fuc(a1-2)Gal(b1-4)[Fuc(a1-3)]GlcNAc
# Outline: as §1
# [5] = molecular target: Fuc(a1-2)[Gal(a1-3)]Gal(b1-3)GlcNAc(b1-3)GalNAc
# Outline: as §1
# [6] = molecular target: Fuc(a1-2)[Gal(a1-3)]Gal(b1-4)GlcNAc(b1-3)[Fuc(a1-2)[Gal(a1-3)]Gal(b1-4)GlcNAc(b1-6)]GalNAc
# Outline: as §1
# [7] = molecular target: Fuc(a1-2)[Gal(a1-3)]Gal(b1-4)[Fuc(a1-3)]GlcNAc(b1-3)GalNAc
# Outline: as §1
# [8] = molecular target: Fuc(a1-2)[GalNAc(a1-3)]Gal(b1-3)GlcNAc
# Outline: as §1
# [9] = molecular target: Fuc(a1-2)[GalNAc(a1-3)]Gal(b1-4)GlcNAc(b1-3)Gal(b1-4)GlcNAc
# Outline: as §1
# Fuc(b1-3)GlcNAc = molecular target: Fuc(b1-3)GlcNAc
# Outline: as §1
# [10] = molecular target: Gal(a1-3)Gal(b1-4)GlcNAc(b1-2)Man(a1-3)[Gal(a1-3)Gal(b1-4)GlcNAc(b1-2)Man(a1-6)]Man(b1-4)GlcNAc(b1-4)GlcNAc
# Outline: as §1
# Gal(b1-2)Gal = molecular target: Gal(b1-2)Gal
# Outline: as §1
# Gal(b1-3)Gal(b1-4)GlcNAc = molecular target: Gal(b1-3)Gal(b1-4)GlcNAc
# Outline: as §1
# [11] = molecular target: Gal(b1-3)Gal(b1-4)GlcNAc(b1-2)Man(a1-3)[Gal(b1-3)Gal(b1-4)GlcNAc(b1-2)Man(a1-6)]Man(b1-4)GlcNAc(b1-4)GlcNAc
# Outline: as §1
# Gal(b1-3)GlcNAc = molecular target: Gal(b1-3)GlcNAc
# Outline: as §1
# [12] = molecular target: Gal(b1-3)GlcNAc(b1-3)GalNAc
# Outline: as §1
# Gal(b1-3)GlcNAc6S = molecular target: Gal(b1-3)GlcNAc6S
# Outline: as §1
# [13] = molecular target: Gal(b1-3)[Neu5Ac(a2-6)]GalNAc
# Outline: as §1
# [14] = molecular target: Gal(b1-4)GalNAc(b1-3)[Fuc(a1-2)]Gal(b1-4)GlcNAc
# Outline: as §1
# [15] = molecular target: Gal(b1-4)GlcNAc(b1-2)Man(a1-6)Man(b1-4)GlcNAc(b1-4)GlcNAc
# Outline: as §1
# [16] = molecular target: Gal(b1-4)GlcNAc(b1-2)Man(a1-6)[GlcNAc(b1-2)Man(a1-3)]Man(b1-4)GlcNAc(b1-4)GlcNAc
# Outline: as §1
# [17] = molecular target: Gal(b1-4)GlcNAc(b1-3)Gal(b1-4)Glc
# Outline: as §1
# [18] = molecular target: Gal(b1-4)GlcNAc(b1-3)Gal(b1-4)GlcNAc(b1-3)Gal(b1-4)GlcNAc(b1-3)Gal(b1-4)GlcNAc(b1-2)Man(a1-3)[Gal(b1-4)GlcNAc(b1-3)Gal(b1-4)GlcNAc(b1-3)Gal(b1-4)GlcNAc(b1-3)Gal(b1-4)GlcNAc(b1-2)Man(a1-6)]Man(b1-4)GlcNAc(b1-4)[Fuc(a1-6)]GlcNAc
# Outline: as §1
# [19] = molecular target: Gal(b1-4)GlcNAc(b1-3)Gal(b1-4)GlcNAc(b1-3)Gal(b1-4)GlcNAc(b1-3)Gal(b1-4)GlcNAc(b1-3)Gal(b1-4)GlcNAc(b1-3)Gal(b1-4)GlcNAc(b1-2)Man(a1-3)[Gal(b1-4)GlcNAc(b1-3)Gal(b1-4)GlcNAc(b1-3)Gal(b1-4)GlcNAc(b1-3)Gal(b1-4)GlcNAc(b1-3)Gal(b1-4)GlcNAc(b1-3)Gal(b1-4)GlcNAc(b1-2)Man(a1-6)]Man(b1-4)GlcNAc(b1-4)GlcNAc
# Outline: as §1
# [20] = molecular target: Gal(b1-4)GlcNAc(b1-3)Gal(b1-4)GlcNAc(b1-3)GalNAc
# Outline: as §1
# [21] = molecular target: Gal(b1-4)GlcNAc(b1-3)Gal(b1-4)GlcNAc(b1-3)[Gal(b1-4)GlcNAc(b1-3)Gal(b1-4)GlcNAc(b1-6)]GalNAc
# Outline: as §1
# [22] = molecular target: Gal(b1-4)GlcNAc(b1-3)[Gal(b1-4)GlcNAc(b1-6)]GalNAc
# Outline: as §1
# Gal(b1-4)GlcNAc6P = molecular target: Gal(b1-4)GlcNAc6P
# Outline: as §1
binder,measurement,setting,value
"AAL (Agrocybe aegerita), Q6WY08 (protein) MQGVNIYNISAGTSVDLAAPVTTGDIVTFFSSALNLNAGAGNPNNTTLNLFAENGAYLLHIAFRLQENVIIFNSRQPDGPWLVEQRVSDVANQFAGIDGKAMVTVFDHGDKYQVVINEKTVIQYTKQISGLTLSLSYNATEETSIFSTVVEAVTYTGLALEHHHHHH",glycan array binding signal (z-score),[1],-0.105
same,glycan array binding signal (z-score),Fuc(a1-2)Gal(b1-4)GlcNAc,-0.146
same,glycan array binding signal (z-score),[2],-0.119
same,glycan array binding signal (z-score),[3],-0.138
same,glycan array binding signal (z-score),[4],-0.147
same,glycan array binding signal (z-score),[5],-0.119
same,glycan array binding signal (z-score),[6],-0.138
same,glycan array binding signal (z-score),[7],-0.136
same,glycan array binding signal (z-score),[8],-0.152
same,glycan array binding signal (z-score),[9],-0.112
same,glycan array binding signal (z-score),Fuc(b1-3)GlcNAc,-0.123
same,glycan array binding signal (z-score),[10],7.5
same,glycan array binding signal (z-score),Gal(b1-2)Gal,-0.141
same,glycan array binding signal (z-score),Gal(b1-3)Gal(b1-4)GlcNAc,-0.135
same,glycan array binding signal (z-score),[11],6.91
same,glycan array binding signal (z-score),Gal(b1-3)GlcNAc,-0.146
same,glycan array binding signal (z-score),[12],-0.149
same,glycan array binding signal (z-score),Gal(b1-3)GlcNAc6S,-0.129
same,glycan array binding signal (z-score),[13],-0.159
same,glycan array binding signal (z-score),[14],-0.135
same,glycan array binding signal (z-score),[15],-0.162
same,glycan array binding signal (z-score),[16],-0.145
same,glycan array binding signal (z-score),[17],-0.142
same,glycan array binding signal (z-score),[18],-0.096
same,glycan array binding signal (z-score),[19],-0.099
same,glycan array binding signal (z-score),[20],-0.131
same,glycan array binding signal (z-score),[21],-0.125
same,glycan array binding signal (z-score),[22],-0.153
same,glycan array binding signal (z-score),Gal(b1-4)GlcNAc6P,-0.163
